Several values for one entry are separate records, joined by “and”; a condition that tells them apart may be missing. Equal entries are not always repeated. Unmarked numbers belong to inactive results. Inconclusive results are not listed. Entries that show only a call come without a potency. Some compounds were tested as several samples or in several runs, with calls that do not always agree. Activity calls are given as the source filed them. Calls follow the shape of the dose curve; as a rule, active = well fitted curve in the direction sought with a large enough effect in the repeat runs; inconclusive = weak or mixed curves; inactive = no such curve, though single readings can be large; an effect the other way counts as inactive or inconclusive. Residues, ends and D or L forms follow the SMILES beside them.
Tests used:
[1] = qHTS RealTime-Glo MT Cell Viability Assay in HepG2 cells - 8 hour (AID 1224873); also: nearly all actives have a fitted effect of over 55% in size
Summary of the method: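 HepG2 cells mixed with RealTime-Glo MT reagents (NanoLuc plus cell-permeant prosubstrate) were seeded at 600 cells/well, incubated 5 h at 37 C/5% CO2, then pinned with compounds in DMSO; nonlytic luminescence tracked viability during 40 h treatment.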

[2] = qHTS RealTime-Glo MT Cell Viability Assay in HEK293 cells - 40 hour (AID 1224874); conditions: RealTime-Glo luminescence; max response: hits give low values; also: nearly all actives have a fitted effect of over 50% in size; also: potency is read from the fitted curve at half-maximal effect
Summary of the method: (§1)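 Luminescence, which tracks viable cell number through reduction of the prosubstrate to a NanoLuc substrate, was read over continuous 37 C culture. Cells (600/well) were premixed with reagent and rested 5 h before 23 nL of compound in DMSO was pinned.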

[3] = A CellTox Green Cytotoxicity Assay to monitor cytotoxicity in HEK293 cells - 24 hour (AID 1224875); also: series mostly up to about 77 µM; nearly all actives have a fitted effect of over 45% in size
Summary of the method: (§2)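 Fluorescence from a DNA-binding dye excluded by viable cells was measured repeatedly in the same HEK293 wells (600 cells/well) during continuous compound exposure at 37 C. Each assay gives one read point: 0, 8, 16, 24, 32 or 40 h.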

[4] = A CellTox Green Cytotoxicity Assay to monitor cytotoxicity in HepG2 cells - 16 hour (AID 1224876); also: nearly all actives have a fitted effect of over 45% in size
Summary of the method: (§3)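 Real-time cytotoxicity: fluorescence of a cell-impermeant cyanine dye binding DNA of dead HepG2 cells, measured repeatedly (0–40 h) during compound exposure at 37 C. Cells seeded 600/well with reagent, dosed after 5 h.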

[5] = qHTS RealTime-Glo MT Cell Viability Assay in HepG2 cells - 32 hour (AID 1224877); also: nearly all actives have a fitted effect of over 55% in size
Summary of the method: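 Compound treatment began 5 h after plating HepG2 cells (600/well) with NanoLuc luciferase and prosubstrate. Plates stayed at 37 C for 40 h; luminescence was captured at six time points, 0 h through 40 h.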

[6] = A CellTox Green Cytotoxicity Assay to monitor cytotoxicity in HepG2 cells - 24 hour (AID 1224878); also: nearly all actives have a fitted effect of over 45% in size
Summary of the method: as §3

[7] = A CellTox Green Cytotoxicity Assay to monitor cytotoxicity in HepG2 cells - 40 hour (AID 1224879); also: nearly all actives have a fitted effect of over 40% in size
Summary of the method: as §3

[8] = qHTS RealTime-Glo MT Cell Viability Assay in HEK293 cells - 0 hour (AID 1224880); also: top concentration of the series differs between compounds; nearly all actives have a fitted effect of over 45% in size
Summary of the method: as §1

[9] = A CellTox Green Cytotoxicity Assay to monitor cytotoxicity in HEK293 cells - 32 hour (AID 1224881); also: nearly all actives have a fitted effect of over 40% in size
Summary of the method: as §2

[10] = A CellTox Green Cytotoxicity Assay to monitor cytotoxicity in HepG2 cells - 0 hour (AID 1224882); also: nearly all actives have a fitted effect of over 35% in size
Summary of the method: as §3

| SMILES | outcome [1] | max response [2] | Potency [3] | Potency [4] | Potency [5] | Potency [6] | Potency [7] | Potency [8] | Potency [9] | Potency [10] | Potency [2] |
| --- | --- | --- | --- | --- | --- | --- | --- | --- | --- | --- | --- |
| C[C@]12C=CC(=O)C=C1CC[C@@H]1[C@@H]2[C@@H](O)C[C@@]2(C)[C@H]1CC[C@]2(O)C(=O)CO | inactive | -4.22% and -3.97% and 0.449% | inactive | inactive | inactive | inactive | inactive | inactive | inactive | – | – |
| CNC[C@H](O)c1cccc(O)c1 | inactive | 8.72% and 5.33% and 3.68% | – | inactive | inactive | inactive | inactive | inactive | inactive | inactive | – |
| Cc1cc(=O)[nH]c(=S)[nH]1 | inactive | -0.127% and 3.69% and 0.841% | – | inactive | inactive | inactive | inactive | inactive | inactive | – | – |
| Nc1ccn([C@H]2CC[C@@H](CO)O2)c(=O)n1 | inactive | 5.91% and 4.06% and 6.95% | – | inactive | inactive | inactive | inactive | inactive | inactive | inactive | – |
| O=C(O)c1cccnc1 | inactive | -0.0653% [middle of 4 runs] | inactive | inactive | inactive | inactive | inactive | inactive | inactive | inactive | – |
| NC(N)=O | inactive | 7.94% and 4.18% and 0.0917% | – | inactive | inactive | inactive | inactive | inactive | inactive | inactive | – |
| COC(=O)[C@H](Cc1ccccc1)NC(=O)[C@@H](N)CC(=O)O (H-Asp-Phe-OMe) | inactive | 0.561% and -0.312% and -3.38% | – | inactive | inactive | inactive | inactive | inactive | inactive | inactive | – |
| OCCc1ccccc1 | inactive | 6.34% and 10.1% and 6.75% | inactive | inactive | inactive | inactive | inactive | inactive | inactive | – | – |
| CC(O)CN(CCN(CC(C)O)CC(C)O)CC(C)O (stereo not given) | inactive | 2.34% and 10.6% and -2.16% | inactive | inactive | inactive | inactive | inactive | inactive | inactive | – | – |
| O=S(=O)(O)c1ccc2cc(O)ccc2c1 | inactive | -0.603% [middle of 4 runs] | – | inactive | inactive | inactive | inactive | inactive | inactive | – | – |
| COc1ccc2[nH]cc(CCNC(C)=O)c2c1 | inactive | – | inactive | inactive | inactive | inactive | inactive | inactive | inactive | – | – |
| COc1c2occc2cc2ccc(=O)oc12 | inactive | -18.6% | inactive | inactive | inactive | inactive | inactive | inactive | inactive | inactive | 21.9 µM (active) |
| Cc1ccc(C)c(OCCCC(C)(C)C(=O)O)c1 | inactive | 7.5% and 19.4% and 5.2% | – | inactive | inactive | inactive | inactive | inactive | inactive | – | – |
| Cc1cn([C@H]2C[C@H](N=[N+]=[N-])[C@@H](CO)O2)c(=O)[nH]c1=O | inactive | -0.145% and 3.87% and 7.29% | – | inactive | inactive | inactive | inactive | inactive | inactive | – | – |
| O=C(O)C(=O)O | inactive | -1.98% and 1.92% and 0.465% | – | inactive | inactive | inactive | inactive | inactive | inactive | inactive | – |
| CC(=O)NS(=O)(=O)c1ccc(N)cc1 | inactive | 9.67% and 1.24% and 4.39% | – | inactive | inactive | inactive | inactive | inactive | inactive | – | – |
| NC(N)=NC(=O)c1nc(Cl)c(N)nc1N | inactive | -9.86% and -7.01% and -5.97% | inactive | inactive | inactive | inactive | inactive | inactive | inactive | inactive | – |
| NC(=O)NC1NC(=O)NC1=O (stereo not given) | inactive | 4.83% and -16.4% and 0.282% | inactive | inactive | inactive | inactive | inactive | inactive | inactive | – | – |
